We go through 4 molecules from PubChem BioAssay.

Activity calls are given as the source filed them.

Experiment [1] in a line: optical density shifts of acrAB sulA E. coli – strain DRC41, OD650, 48 h, E. coli filamentation inducer project, primary screen (AID 1152).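 Also: E. coli MC1000 strain DRC41 lacking acrAB efflux pump and sulA.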 The note with it: higher = more signal, called active from +8 up or from −8 down.
Experiment [2] is described as follows: probe aLefty1 binding on compound microarray – biochemical, small-molecule microarray, 635/667 nm fluorescence, primary screen (AID 1153).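 Also: score merges spot fluorescence with signal-to-noise ratio from the scanned slide images.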 The note with it: higher = more signal.
The nature of experiment [3]: plasmodial surface anion channel blockers, osmotic lysis – cell-based, P. falciparum Indochina, OD700, 1 h, primary screen (AID 1154). The conditions noted are these: P. falciparum Indochina infected RBC osmotic lysis, higher = more signal, called active from +8 up or from −8 down.
The nature of experiment [4]: plasmodial surface anion channel blockers, osmotic lysis – cell-based, P. falciparum Indochina, OD700, 2 h, primary screen (AID 1155).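 Also: lysis reports solute entry through the parasite surface anion channel PSAC.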 The note with it: P. falciparum Indochina infected erythrocytes, higher = more signal, called active from +8 up or from −8 down.
The nature of experiment [5]: changes in parasitized red cell lysis, either direction – P. falciparum Indochina, OD700, 3 h, PSAC antagonist project, primary screen (AID 1156). The conditions noted are these: P. falciparum-infected erythrocytes, osmotic lysis, higher = more signal, called active from +8 up or from −8 down.
The nature of experiment [6]: plasmodial surface anion channel blockers, osmotic lysis – cell-based, P. falciparum Indochina, OD700, 18 h, primary screen (AID 1157). The conditions noted are these: P. falciparum Indochina infected erythrocytes, osmotic lysis OD700, 18 h; higher = more signal, called active from +8 up or from −8 down.
Experiment [7] can be described thus: S6 kinase pathway phospho-S6 level changes – cell-based, A549, cytoblot, luminescence, serum-stimulated, primary screen (AID 1158).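 Also: serum-stimulated A549 lung adenocarcinoma cells; signal is phosphorylated S6 detected by cytoblot immunostaining with HRP secondary.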 The note with it: 5 h, higher = more signal.
Experiment [8] deals with NADPH oxidase 2 (Homo sapiens) (UniProt P04839). Nature of the experiment: compounds shifting NOX2 Amplex Red fluorescence – cell-based, HEK293-NOX2, PMA-stimulated, NOX inhibitor project, primary screen (AID 1159). Also: test concentration not given here. The note with it: 45 min, higher = more signal, called active from +8 up or from −8 down.
Experiment [9] addresses NADPH oxidase 4 (Homo sapiens) (UniProt Q9NPH5). The experiment is described as follows: compounds shifting NOX4 Amplex Red fluorescence – cell-based, HEK293-NOX4, tetracycline-induced, NOX inhibitor project, primary screen (AID 1160). The note with it: HEK293-NOX4, Amplex Red H2O2 fluorescence, 45 min; higher = more signal, called active from +8 up or from −8 down.
In experiment [10] the target is NADPH oxidase 5 (Homo sapiens) (UniProt Q96PH1). The experiment is described as follows: compounds shifting NOX5 Amplex Red fluorescence – cell-based, HEK293-NOX5, NOX inhibitor project, primary screen (AID 1161). The conditions noted are these: HEK293-NOX5, ionomycin, 45 min, higher = more signal.
Experiment [11] in a line: compound effects on lung adenocarcinoma cell viability – A549, calcein-AM fluorescence, 48 h, basal, profiling panel (AID 1162). Also: test concentration not given here. The conditions noted are these: higher = more signal.
Experiment [12] is described as follows: compound effects on differentiated 3T3-L1 adipocyte viability – cell-based, 3T3-L1 adipocytes, calcein-AM fluorescence, 48 h, basal, profiling panel (AID 1163). Also: test concentration not given here. The conditions noted are these: 3T3-L1 adipocytes viability, higher = more signal.
Experiment [13] in a line: compound effects on hepatocellular carcinoma cell viability – HepG2, calcein-AM fluorescence, 48 h, basal, profiling panel (AID 1164). Also: test concentration not given here. The conditions noted are these: higher = more signal.
Experiment [14] in a line: compound effects on multiple myeloma cell viability – MM1S, calcein-AM fluorescence, 48 h, basal, profiling panel (AID 1165).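 Also: viability of MM1S multiple myeloma cells under basal unstimulated conditions; test concentration not given here.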 The note with it: higher = more signal.
Experiment [15] is described as follows: calcein-AM signal in unstimulated myeloma cells – cell-based, calcein-AM fluorescence, 48 h, PK04 Diversity Set, profiling panel (AID 1166).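 Also: cells grown under basal conditions without added stimulus; test concentration not given here.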 The conditions noted are these: RPMI8226 myeloma viability, higher = more signal.
Experiment [16] in a line: JC-1 mitochondrial signal, unstimulated HepG2 cells – cell-based, JC-1 fluorescence, 24 h, 100 nL compound, profiling panel (AID 1167). Also: test concentration not given here. The conditions noted are these: HepG2 mitochondrial potential, higher = more signal.
Experiment [17] in a line: JC-1 mitochondrial signal, unstimulated adipocytes – cell-based, JC-1 fluorescence, 3T3-L1 adipocytes, 24 h, 100 nL compound, profiling panel (AID 1168). Also: test concentration not given here. The note with it: JC-1 mitochondrial fluorescence, higher = more signal, called active from +8 up or from −8 down.
A short description of experiment [18]: JC-1 mitochondrial signal, unstimulated myeloma cells – cell-based, JC-1 fluorescence, RPMI8226, 24 h, 100 nL compound, profiling panel (AID 1169). Also: test concentration not given here. The note with it: JC-1 mitochondrial potential fluorescence, higher = more signal.
Experiment [19] is described as follows: JC-1 mitochondrial signal, unstimulated MM1S myeloma – cell-based, JC-1 fluorescence, 24 h, 100 nL compound, profiling panel (AID 1170). Also: test concentration not given here. The conditions noted are these: MM1S mitochondrial potential, higher = more signal.
Experiment [20] in a line: resazurin metabolic signal in A549 cells – cell-based, resazurin fluorescence, 24 h, PK04 Diversity Set, profiling panel (AID 1171). Also: test concentration not given here. The conditions noted are these: A549 viability, higher = more signal, called active from +8 up or from −8 down. (In general: Resazurin is reduced to fluorescent resorufin, in cell work by metabolically active cells.)

NADPH oxidase 2 (Homo sapiens), sequence (P04839 whole entry, looked up): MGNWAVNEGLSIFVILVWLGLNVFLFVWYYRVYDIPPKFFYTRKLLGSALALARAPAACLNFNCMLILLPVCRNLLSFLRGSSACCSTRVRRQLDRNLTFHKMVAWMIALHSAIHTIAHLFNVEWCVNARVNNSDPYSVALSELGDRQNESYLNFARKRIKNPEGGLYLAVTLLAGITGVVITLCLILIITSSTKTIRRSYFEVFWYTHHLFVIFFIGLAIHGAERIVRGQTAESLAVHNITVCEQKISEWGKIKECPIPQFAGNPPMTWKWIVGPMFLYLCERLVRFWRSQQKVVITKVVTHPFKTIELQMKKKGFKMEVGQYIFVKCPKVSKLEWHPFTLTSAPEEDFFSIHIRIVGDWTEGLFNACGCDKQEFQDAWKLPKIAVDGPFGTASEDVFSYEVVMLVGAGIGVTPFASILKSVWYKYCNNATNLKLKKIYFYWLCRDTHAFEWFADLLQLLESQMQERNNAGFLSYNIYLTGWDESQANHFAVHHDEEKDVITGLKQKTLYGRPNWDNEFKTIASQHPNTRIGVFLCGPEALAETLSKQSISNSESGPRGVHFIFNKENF
NADPH oxidase 5 (Homo sapiens), sequence (Q96PH1 whole entry, looked up): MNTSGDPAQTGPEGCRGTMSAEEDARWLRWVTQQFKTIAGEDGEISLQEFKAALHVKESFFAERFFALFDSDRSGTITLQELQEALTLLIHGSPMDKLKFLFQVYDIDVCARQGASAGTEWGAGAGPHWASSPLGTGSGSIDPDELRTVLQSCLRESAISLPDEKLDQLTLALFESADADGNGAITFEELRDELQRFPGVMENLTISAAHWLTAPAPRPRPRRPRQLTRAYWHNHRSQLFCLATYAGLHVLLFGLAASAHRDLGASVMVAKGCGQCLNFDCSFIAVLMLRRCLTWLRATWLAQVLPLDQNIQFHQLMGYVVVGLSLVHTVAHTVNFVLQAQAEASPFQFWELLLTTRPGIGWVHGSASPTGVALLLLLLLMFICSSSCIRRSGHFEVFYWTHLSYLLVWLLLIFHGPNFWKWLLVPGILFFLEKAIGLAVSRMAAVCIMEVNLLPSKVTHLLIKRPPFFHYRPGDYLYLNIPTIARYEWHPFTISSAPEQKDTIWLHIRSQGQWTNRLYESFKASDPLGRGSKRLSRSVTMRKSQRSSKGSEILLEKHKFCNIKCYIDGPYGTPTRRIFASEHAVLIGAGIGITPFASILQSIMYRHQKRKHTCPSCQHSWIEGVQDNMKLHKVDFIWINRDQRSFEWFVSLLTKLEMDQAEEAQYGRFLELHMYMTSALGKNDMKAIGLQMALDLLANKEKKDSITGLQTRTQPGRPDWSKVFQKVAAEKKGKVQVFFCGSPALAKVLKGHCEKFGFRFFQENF
NADPH oxidase 4 (Homo sapiens), sequence (Q9NPH5 whole entry, looked up): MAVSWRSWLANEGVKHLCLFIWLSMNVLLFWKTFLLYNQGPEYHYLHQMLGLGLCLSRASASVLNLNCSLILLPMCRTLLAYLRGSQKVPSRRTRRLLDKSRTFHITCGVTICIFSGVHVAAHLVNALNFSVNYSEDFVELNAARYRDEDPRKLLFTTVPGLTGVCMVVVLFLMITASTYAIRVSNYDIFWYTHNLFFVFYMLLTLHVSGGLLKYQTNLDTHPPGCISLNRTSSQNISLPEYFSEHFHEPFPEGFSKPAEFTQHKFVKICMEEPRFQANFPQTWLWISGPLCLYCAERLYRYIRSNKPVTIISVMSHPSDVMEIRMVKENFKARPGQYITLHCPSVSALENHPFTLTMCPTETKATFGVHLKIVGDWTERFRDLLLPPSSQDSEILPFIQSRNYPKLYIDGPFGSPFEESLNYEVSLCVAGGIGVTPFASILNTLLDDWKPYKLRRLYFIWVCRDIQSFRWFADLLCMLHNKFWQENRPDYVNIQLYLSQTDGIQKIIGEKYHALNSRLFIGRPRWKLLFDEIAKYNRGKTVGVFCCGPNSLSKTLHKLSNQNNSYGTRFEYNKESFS

Consider `CO[C@H]1COC(=O)CCC[C@@H](C)[C@H](OC)COC(=O)[C@@H](C)NC(=O)CC=C[C@@H]1C`, for which the z-score in [1] was 0.312 (inactive); in experiment [3] it was -0.806 (inactive); in experiment [4], -0.912 (inactive); in [5], 0.565 (inactive); in experiment [6] it was -1.59 (inactive); in experiment [7], 1.05. The z-score was -1.18 (inactive) in experiment [8]; -2.55 (inactive) in experiment [9]; -1.3 in experiment [10]; -0.682 in experiment [11]; 1.07 in experiment [12]; -0.796 in [13]. The z-score is 0.0819 in experiment [14]; -1.04 in experiment [15]; 1.95 in [16]; 1.34 (inactive) in experiment [17]; 0.246 in experiment [18]; -0.754 in experiment [19]. Besides, the z-score in experiment [20] is 1.02 (inactive). This molecule also had a composite z-score in experiment [2] of -0.0969.

Regarding `CC(CCN1CCCc2nc(C)c(C)cc21)=NOC(C)CN1CCCCc2nc(C)c(C)cc21` (stereo not given), the z-score in experiment [1] was -0.702 (inactive); in experiment [3] it was 2.12 (inactive); in [4], 0.193 (inactive); in experiment [5] it was 0.564 (inactive); in [6], 0.415 (inactive); in experiment [7], -0.775. Besides, the z-score is -0.397 (inactive) in experiment [8]; -1.71 (inactive) in [9]; -0.496 in experiment [10]; -0.37 in experiment [11]; -0.219 in [12]; -0.508 in [13]. The z-score is -0.675 in [14]; -0.388 in [15]; 1.83 in experiment [16]; -1.86 (inactive) in experiment [17]; 0.264 in experiment [18]; 0.547 in experiment [19]. In addition, in experiment [20], the z-score was -0.0774 (inactive). The molecule also displayed a composite z-score in experiment [2] of 0.123.

As to `CCOC(=O)NN=C1C[C@@H](O)[C@@H](O)[C@@H]2[C@@H]3C(=O)N(c4cccc(Oc5ccccc5)c4)C(=O)[C@@H]3CC[C@@H]12`, the z-score in experiment [1] is -0.852 (inactive); in [3], 0.999 (inactive); in experiment [4], 0.753 (inactive); in experiment [5] it was 0.471 (inactive); in experiment [6], 0.233 (inactive); in experiment [7], -0.142. Further, the z-score was 0.361 (inactive) in [8]; -0.0548 (inactive) in experiment [9]; -2.88 in [10]; -0.382 in [11]; 0.279 in experiment [12]; -1.56 in experiment [13]. In addition, the z-score is -0.454 in [14]; -0.423 in [15]; -0.0933 in experiment [16]; -0.451 (inactive) in experiment [17]; -0.0715 in experiment [18]; 0.524 in experiment [19]. The z-score in experiment [20] is -0.0206 (inactive). Moreover, the composite z-score in [2] is -0.0984.

As to `O=c1n(Cc2cc3c(cc2Cl)OCO3)c(=O)n2n1CC[C@@H]1C(=NOC[C@@H](O)COCc3ccco3)[C@H]3O[C@H]3[C@@H](O)[C@@H]12`, the z-score is -0.289 (inactive) in experiment [1]; 0.0384 (inactive) in experiment [3]; 0.012 (inactive) in experiment [4]; -0.258 (inactive) in experiment [5]; -0.138 (inactive) in experiment [6]; 0.393 in experiment [7]. In addition, the z-score is 0.0338 (inactive) in experiment [8]; -1.95 (inactive) in experiment [9]; -0.278 in [10]; -0.158 in experiment [11]; -0.322 in experiment [12]; 0.105 in experiment [13]. Further, the z-score in [14] was 0.0423; in experiment [15], -0.552; in [16], -0.611; in experiment [17], -1.6 (inactive); in [18], 0.0236; in [19], -0.211. In addition, the z-score in experiment [20] was -0.127 (inactive). Besides, the composite z-score in [2] is 0.175.
